Our source for the growth values is PubChem BioAssay (NCI).

Compounds without any hit were thinned out: in the full panel of roughly 83,000, 20% have a hit.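 Single-concentration screen, 48 h exposure, 96-well plates. Endpoint: percent growth. Below 10 = active.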 Active and inactive are the calls of the source.

This experiment deals with HL-60(TB) leukemia. As to the kind of experiment: NCI-60 one-dose screen, 48 h (100 = growth as untreated, 0 = no growth, -100 = all killed). To be noted: 10 µM unless noted.
On to `O=C(CSc1nc2ccccc2c(=O)n1-c1ccccc1)Nc1ccc(C(=O)/C=C/c2ccc(Cl)cc2)cc1`, for which the growth is 99% (inactive).

As for `Cn1cc(-c2nn3cc(-c4cccs4)nc3s2)c2cc(F)ccc21`, the growth is 3.45% (active).

Take `CC(C)C/C(=N\NC(=O)c1ccncc1)c1cc(Cl)ccc1O`: the growth was -32.3% (active).

With `O=C(CN1CCNCC1)N1CCOCC1`, the growth was 68.5% (inactive).

Take `COc1cc(NC(=O)c2cccc(-c3cc(=O)c4c(OC)c(OC)c(OC)cc4o3)c2)cc(OC)c1OC`: the growth was 36% (inactive).

As for `CCOC(=O)/C=C1\S/C(=N\Nc2cc(=O)[nH]c3ccc(Br)cc23)N(c2ccccc2)C1=O`, the growth was -12.1% (active).

`COc1cccc2c1C(=O)c1c(O)c3c(c(O)c1C2=O)C[C@](O)(C(=O)CO)C[C@H]3O[C@@H]1C[C@@H](NC(=O)CCCCCN(C)C2(c3ccc(F)cc3)CC3CCC2C3)[C@H](O)[C@@H](C)O1` (some centres undefined): the growth was 84.9% (inactive).

For `O=C(N/N=C\c1cc(Br)cc(Br)c1O)N/N=C/c1cc(Br)cc(Br)c1O`, the growth is 8.67% (active).

On to `CCCO/N=C/c1ccccn1`, for which the growth was 94.8% (inactive).

For the molecule `COC(=O)c1cc2oc(/C=C3/SC(=S)N(N)C3=O)cc2n1Cc1ccccc1`, the growth was 53.7% (inactive).

Consider `C=CC(=O)OCCCCCCCC`, for which the growth is 88.6% (inactive).

As for `N/C(=N\N=C\c1ccc2c(c1)OCO2)N/N=C\c1ccc2c(c1)OCO2`, the growth was 80% (inactive).

For `CC/C=C\C[C@H](O)C/C=C1/C(=O)C(Cl)=C[C@@H]1C/C=C\CCCC(=O)OC`, the growth is -2.33% (active).

As to `Cc1ccc(-c2cc(-c3ccc(C)cc3)nc(N3CCN(CCNc4ccnc5cc(Cl)ccc45)CC3)n2)cc1`, the growth was 0.0538% (active).
